Assay outcomes deposited in PubChem by NMMLSC.
The list is not random: actives were taken first. Their share in the collection is about 0.38%.
HRas wt GTP bind = modulators of GTP binding to human HRas wildtype. GST-Ras wt beads, Bodipy-FL-GTP binding, flow cytometry; actives lie on both sides. GTP binding activity, % at 10 µM. 190,000 tested, 0.14% active. AID 759;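 active = GTP binding activity at least 20% away from the 100% baseline, either lowered as inhibitor or raised as activator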
Target sequence (P01112 whole entry, looked up): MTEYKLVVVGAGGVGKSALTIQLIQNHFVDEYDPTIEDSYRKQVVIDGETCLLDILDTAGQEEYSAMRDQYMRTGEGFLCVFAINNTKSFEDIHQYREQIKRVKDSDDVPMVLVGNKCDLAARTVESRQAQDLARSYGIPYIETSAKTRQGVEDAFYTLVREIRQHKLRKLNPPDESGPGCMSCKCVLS
Cdc42 wt GTP = changes GTP binding to wildtype human Cdc42; P60953; GST-Cdc42 beads, Bodipy-GTP binding, flow cytometry; actives lie on both sides; percent activity (GTP binding), % at 10 µM; 190,000 tested, 0.2% active;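 active = percent activity GTP binding at least 20 points away from the 100% baseline, either down as inhibitor or up as activator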;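 note: median bead fluorescence of bound Bodipy-FL-GTP at 100 nM; below 100% means less GTP binding so inhibitor and above means activator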
Target sequence (P60953 whole entry, looked up): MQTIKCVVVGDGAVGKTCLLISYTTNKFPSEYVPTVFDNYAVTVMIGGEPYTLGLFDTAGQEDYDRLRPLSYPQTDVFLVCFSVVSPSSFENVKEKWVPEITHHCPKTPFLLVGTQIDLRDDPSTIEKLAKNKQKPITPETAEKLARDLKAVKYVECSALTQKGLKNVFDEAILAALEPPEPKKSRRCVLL
Rac1 mut GTP = alters GTP binding to activated mutant human Rac1. AID 764. GST-Rac1 activated beads, fluorescent GTP binding, flow cytometry; actives lie on both sides; 100% means binding = to untreated wells. 190,000 tested, 0.11% active. percent activity (GTP binding), % at 10 µM. P63000;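 active = GTP binding at least 20 percentage points away from the 100% baseline, in either direction, so actives lie on both sides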
Rab7 wt modul = modulators of GTP binding to dog Rab7 wildtype GTPase. AID 758. 190,000 tested, 0.055% active. GTP binding activity (percent of control), % at 10 µM. GST-Rab7 beads, fluorescent GTP binding, flow cytometry; actives lie on both sides; untreated = 100%, excess cold GTP = 0%;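 active = fluorescent GTP binding to Rab7 beads changed by at least 20 points from the 100% baseline, either direction, mostly lower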;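 note: median green fluorescence of bound Bodipy-FL-GTP per Rab7 bead population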
Rac1 wt modul = human Rac1 wildtype GTP binding, inhibitors and activators; AID 757; 190,000 tested, 0.27% active; GTP binding activity (% of control), % at 10 µM; GST-Rac1 beads, fluorescent GTP binding, flow cytometry; actives lie on both sides; 0 = cold GTP competed, 100 = untreated; P63000;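 active = GTP binding activity at least 20 points away from the 100% control level, either lower or higher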
Rab2A wt mod = changes GTP binding to wildtype dog Rab2A, up or down | P61105 | GST-Rab2 wt beads, Bodipy-GTP binding, flow cytometry | GTP binding activity, % at 10 µM | 190,000 tested, 0.19% active | AID 760;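 active = GTP binding activity at least 20 points away from 100%, either lowered or raised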
Large screens that a line does not name were inactive; [ ] = another dose, or the depositor's remark.

CCOC(=O)c1ccc(NC(=O)c2ccccc2[N+](=O)[O-])cc1	none
N/C(=N\OC(=O)Oc1ccccc1)c1cccc([N+](=O)[O-])c1	none
CC(C)(C)NC(=O)C1CCN(S(=O)(=O)c2cccc(C(F)(F)F)c2)CC1	none
O=S(=O)(Nc1cc(Sc2ncn[nH]2)c(O)c2ccccc12)c1ccccc1	Rac1 wt modul 78.0
CCO[C@@H]1OC(C(=O)N2CCN(Cc3ccccc3)CC2)=C[C@H](c2coc3ccccc3c2=O)[C@H]1CCCO	none
O=C(O)c1ccc2c(=O)n3c(nc2c1)/C(=C/c1cccc(Cl)c1Cl)CCCC3	none
Cc1csc(NC(=O)c2cc(=O)[nH]c3ccc(S(=O)(=O)N4CCOCC4)cc23)n1	Rac1 wt modul 75, Rab2A wt mod 79
CS(=O)(=O)N1CCC(C(=O)NCc2ccc(F)cc2)CC1	none
CCn1c(O)c(/C=C/C=C/C=Nc2ccccc2)sc1=S	none
O=C(O)c1ccccc1CSc1ncccc1C(=O)O	none
CC(=O)Nc1ccc(NC(=O)CCn2nnc3ccccc32)cc1	HRas wt GTP bind 32, Rab7 wt modul 39, Rab2A wt mod 35
CC(C)(C)C1CCC(C(=O)OCC(=O)Nc2ccc3[nH]c(=O)[nH]c3c2)CC1 (stereo unspecified)	none
CCN1CCN(c2ccc(NC(=O)c3cccc(F)c3)cc2Cl)CC1	none
O=C(NNc1nc(-c2ccccc2)c2cc(Br)ccc2n1)c1ccc(S(=O)(=O)N2CCOCC2)cc1	Rac1 wt modul 67.0, Rab2A wt mod 75.0
CCc1ccc(N(C(=O)c2csnn2)C(C(=O)NC(C)(C)C)c2cccnc2)cc1 (stereo unspecified)	none
COc1cc([N+](=O)[O-])ccc1N=Nc1c(N)[nH]n(-c2ccccc2)c1=O	Cdc42 wt GTP 78
Cc1nn(C)c(Cl)c1CN1CCN(C2CCCC2)C(CCO)C1 (stereo unspecified)	none
CCN1/C(=C/C=C/C=C/c2sc3ccccc3[n+]2CC)Sc2ccccc21	HRas wt GTP bind 51, Cdc42 wt GTP 63, Rac1 mut GTP inconclusive, Rab2A wt mod 57 (no result: Rab7 wt modul)
Cc1c(CCC(=O)O)c(=O)oc2cc3occ(-c4ccc(F)cc4)c3cc12	Rac1 wt modul 68
O=C(O)C1=C[C@H](c2ccc(C(F)(F)F)cc2)C[C@H](OCc2ccc(CO)cc2)O1	Cdc42 wt GTP 74.0, Rac1 mut GTP 76.0, Rac1 wt modul 77.0, Rab2A wt mod 76.0
CC(C)Oc1cc(N)c(Cl)cc1Cl	none
O=C(Cc1c(O)c2ccccc2[nH]c1=O)NC1CCCCCC1	none
Cc1cc2nc3c(=O)n(C4CCCCC4)c(=O)[nH]c3nc2cc1N	HRas wt GTP bind 76, Cdc42 wt GTP 79, Rac1 wt modul 74, Rab2A wt mod 73
Oc1ccc(/C=N/NC(=S)N/N=C/c2ccc(O)cc2)cc1	Rac1 wt modul 71
COC(=O)C1=NN(C(=O)c2cccc(Br)c2)C(O)(c2ccc(Cl)cc2)C1 (stereo unspecified)	Cdc42 wt GTP 78.0, Rac1 mut GTP 79.0
CCOC(=O)Cn1c(=O)c2c(nc3n2CCN3Cc2ccccc2)n(C)c1=O	none
COc1ccc(OC)c(NC(=O)c2ccno2)c1	none
CC1=NC(=O)C(N=Nc2ccccc2)N1c1ccccc1 (stereo unspecified)	none
COc1cc(NS(=O)(=O)c2ccc(Nc3nc(-c4ccccc4)cs3)cc2)nc(OC)n1	HRas wt GTP bind 79, Cdc42 wt GTP 71, Rac1 wt modul 73, Rab2A wt mod 77
NC(=O)c1cc2nc(-c3ccco3)cc(C(F)(F)F)n2n1	HRas wt GTP bind 65, Cdc42 wt GTP 64, Rac1 wt modul 68, Rab2A wt mod 63
O=C(O)c1cccc(NC(=S)N/N=C/c2ccccc2OCc2ccc(Br)cc2)c1	none
COc1ccc(-n2c(SCC(N)=O)nc3sc4c(c3c2=O)CCC4)cc1	none
Cc1ccc(-c2nnc(N3CC(C)OC(C)C3)c3ccccc23)cc1 (stereo unspecified)	none
Cc1ccc(O)c(N=Cc2cc(Cc3ccccc3)cc([N+](=O)[O-])c2O)c1	Cdc42 wt GTP 76, Rac1 mut GTP 68, Rab7 wt modul 79, Rac1 wt modul 77, Rab2A wt mod 74
Cn1nc([N+](=O)[O-])c(C(C#N)c2ccccn2)c(Cl)c1=O (stereo unspecified)	Cdc42 wt GTP 79, Rac1 mut GTP 61
COC(=O)C1=C(C)NC(=O)NC1c1ccc(OC(=O)c2ccco2)cc1 (stereo unspecified)	none
CNc1ncc(C(=O)c2ccc(Br)cc2)s1	Rac1 wt modul 121[activator]
CCCCn1c(SCC(=O)c2ccccc2)nc2c1c(=O)[nH]c(=O)n2C	HRas wt GTP bind 41, Cdc42 wt GTP 38, Rac1 mut GTP 36, Rab7 wt modul 21, Rac1 wt modul 33, Rab2A wt mod 36
Cc1ccc(/C=C2\SC(=S)N(C(Cc3ccccc3)C(=O)O)C2=O)cc1 (stereo unspecified)	Rab2A wt mod 79
COc1cc(/C=N/NC(=O)C(Cc2c[nH]c3ccccc23)NC(=O)OCC(C)C)cc([N+](=O)[O-])c1O (stereo unspecified)	none
N#Cc1c(-c2cccc(Br)c2)cc(-c2ccco2)[nH]c1=O	Cdc42 wt GTP 79, Rac1 mut GTP 76, Rac1 wt modul 75
Cc1cc(NC(=O)CSc2nnc3ccccn23)no1	none
COc1cc(NS(=O)(=O)c2ccc(N)cc2)nc(OC)n1	none
COc1ccc(C(=O)OCC(=O)Nc2nc3c(F)c(F)c(F)cc3s2)cc1OC	none
COc1ccc(-c2nnc3ccc(SCC(=O)Nc4cc(C)on4)nn23)cc1OC	none
COc1ccc2c(C)nc(N/C(N)=N/S(=O)(=O)c3ccc(C)cc3)nc2c1	Rac1 wt modul 77.0
CSc1nnc(-c2cc(Br)ccc2N=Cc2c(C)[nH]n(-c3ccccc3)c2=O)c(=O)[nH]1	Cdc42 wt GTP 78
O=C(O)c1cc([N+](=O)[O-])ccc1NCc1ccccc1Cl	HRas wt GTP bind 125.0[activator], Cdc42 wt GTP 129.0[activator], Rac1 mut GTP 133.0[activator], Rac1 wt modul 146.0[activator], Rab2A wt mod 129.0[activator]
c1ccc(Nc2nc(-c3ccccn3)cs2)cc1	none
CCC(C)(C)NC(=O)c1ccc2c(c1)N(CC(=O)OC)C(=O)C(C)(C)O2	Rac1 wt modul 120.0[activator]
COc1cc(NC(=O)c2ccc(C(C)(C)C)cc2)c(OC)cc1NC(=O)CN1CCCCC1	none
COc1cccc(/C=N/n2c(N)c(S(=O)(=O)c3cccs3)c3nc4ccccc4nc32)c1OC	none
Cc1cccc(NC(=O)CSc2nc3c([nH]c4ccccc43)c(=O)n2C)c1	none
O=C(Cn1cnc2c(nnn2Cc2ccccc2F)c1=O)NCC1CCCO1 (stereo unspecified)	Rac1 wt modul 120.0[activator], Rab2A wt mod 126.0[activator]
